The source made the active and inactive calls.

The subject of test [1] is Human papillomavirus type 1a protein E7 (residues 44-93). The test is described as follows: small molecules binding HPV E7 44-93 – biochemical, small-molecule microarray, residues 44-93, 635 nm fluorescence, primary screen (AID 1108).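 Note: E7 fragment applied at 1 µg/mL in TBST for 1 h at 4 C; score combines spot fluorescence with its signal to noise ratio.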 The following applies: fluorescence 635 nm, higher = more signal.
Test [2] is described as follows: hepatitis C replication reporter changes, two-sided – Huh7 cells, luciferase reporter, HCV replication inhibitor project, primary screen (AID 1109).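 Note: huh7 hepatoma cells harbouring a luciferase neomycin HCV replicon reporter; luciferase luminescence as measure of HCV replicon replication; test concentration not given here.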 The note with it: Huh7 HCV replicon luciferase reporter, 48 h; higher = more signal.
The target of test [3] is Left-right determination factor 2 (Homo sapiens) (UniProt O00292). The test is described as follows: small molecules binding LEFTY2 protein – biochemical, small-molecule microarray, 635 nm fluorescence scan, primary screen (AID 1110). The note with it: higher = more signal.
For test [4], the target named is Calmodulin-1 (Homo sapiens) (UniProt P0DP23). The test is described as follows: small molecules binding calmodulin-1 with EGTA – biochemical, small-molecule microarray, Cy5-labelled CALM1, profiling panel (AID 1111).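 Note: labelled calmodulin applied in Tris saline Tween buffer holding calcium plus EGTA and DTT.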 The note with it: Cy5-CALM1 binding fluorescence, higher = more signal.
Test [5] shares this target. The test is described as follows: small molecules binding Ca-loaded calmodulin-1 – biochemical, small-molecule microarray, Cy5-labelled CALM1, plus calcium, artefact control for SMM control-protein annotation, profiling panel (AID 1112).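 Note: score merges spot fluorescence with signal to noise from triplicate slides.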 The following applies: Cy5-CALM1 binding fluorescence, higher = more signal.
Test [6] is described as follows: probe aWnt5a binding to arrayed compounds – biochemical, biotinylated probe, 635/667 nm fluorescence, primary screen (AID 1113).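 Note: score merges 667 nm fluorescence intensity with signal-to-noise per printed feature.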 The note with it: small-molecule microarray, higher = more signal.
The nature of test [7]: probe aShh binding to arrayed compounds – biochemical, biotinylated probe, 635/667 nm fluorescence, primary screen (AID 1114).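 Note: probe is biotin-labelled aShh protein from a stem cell growth factor screen; measures binding of labelled protein to compounds printed on the slide; score merges feature fluorescence at 667 nm with signal-to-noise.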 The note with it: small-molecule microarray, higher = more signal.
Test [8] is described as follows: probe aNog binding to arrayed compounds – biochemical, biotinylated probe, 635/667 nm fluorescence, primary screen (AID 1115).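 Note: probe is biotinylated aNog protein used at 0.15 µg/mL for 1 h at 4 C; z-score combines 667 nm fluorescence of each spot with its signal to noise.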 The following applies: small-molecule microarray, higher = more signal.
In test [9] the target is Torsin-1A-interacting protein 1 (Homo sapiens) (UniProt Q5JTV8). The test is described as follows: compound microarray binding of lysate hLAP1 – cell lysate, small-molecule microarray, COS7 lysate, 635/667 nm fluorescence, primary screen (AID 1116). The following applies: 635 nm fluorescence, higher = more signal.
Test [10] concerns the target Alpha-bungarotoxin (Bungarus multicinctus) (UniProt P60615). The test is described as follows: compounds binding labelled alpha-BTX control protein – biochemical, small-molecule microarray, Alexa647 label, 635/667 nm fluorescence, artefact control for SMM control protein annotation, profiling panel (AID 1117). The following applies: alpha-BTX-A647 binding fluorescence, higher = more signal.

The target of test [11] is Albumin (Bos taurus) (UniProt P02769). The test is described as follows: compounds binding labelled BSA control protein – biochemical, small-molecule microarray, Alexa647 label, 635/667 nm fluorescence, artefact control for SMM control protein annotation, profiling panel (AID 1118).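 Note: score merges 667 nm emission intensity and signal-to-noise per printed compound spot.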 The note with it: BSA-A647 binding, fluorescence 635 nm, higher = more signal.
The nature of test [12]: probe aXIP binding to arrayed compounds – biochemical, NeuroSMM set, 635/667 nm fluorescence, primary screen (AID 1119).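 Note: probe is the protein aXip251-270 applied at 1 µg/mL to compound-printed slides; binding of probe to printed compounds measured as 667 nm fluorescence plus signal to noise.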 The following applies: small-molecule microarray, higher = more signal, called active from +8 up or from −8 down.
Test [13] can be described thus: probe aNOTCH3 binding on compound microarray – biochemical, small-molecule microarray, 635/667 nm fluorescence, primary screen (AID 1120).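 Note: probe is a biotin-tagged antibody raised against NOTCH3 rather than NOTCH3 protein; score merges spot fluorescence near 667 nm with spot signal to noise.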 The following applies: higher = more signal.
Test [14] in a line: probe aNOTCH2 binding on compound microarray – biochemical, small-molecule microarray, 635/667 nm fluorescence, primary screen (AID 1121).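 Note: score merges feature fluorescence read at 667 nm with its signal to noise.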 The following applies: higher = more signal.
The target of test [15] is Carbonic anhydrase 2 (Homo sapiens) (UniProt P00918). The experiment in a line: compounds binding carbonic anhydrase 2 – biochemical, small-molecule microarray, Alexa647-labelled CAII, profiling panel (AID 1122). The note with it: CAII-A647 binding fluorescence, higher = more signal.
Test [16] can be described thus: COS7 lysate on small-molecule microarray, probe aHis, 635 nm (AID 1123).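 Note: z-score combines 667nm fluorescence intensity with signal-to-noise per printed compound spot.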 The note with it: COS7 cell lysate, fluorescence, higher = more signal.
Test [17] in a line: probe aLAP1 signal on lysate-treated microarray – cell lysate, small-molecule microarray, COS7 lysate, primary screen (AID 1124).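 Note: lysate comes from COS7 cells expressing LAP1 and is applied at 0.3 µg/mL; score merges spot fluorescence near 667 nm with signal-to-noise over triplicate slides.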 The note with it: probe aLAP1, fluorescence, higher = more signal.
Test [18] has as its system Sam68 (KHDRBS1). The experiment in a line: compounds binding KHDRBS1 protein – biochemical, small-molecule microarray, 635 nm fluorescence, primary screen (AID 1125).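 Note: score merges 667 nm channel intensity with signal to noise over triplicate slides.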 The note with it: higher = more signal.
Test [19] deals with Chordin-like protein 2 (CHRDL2). The experiment in a line: compounds binding chordin-like 2 – biochemical, small-molecule microarray, 635 nm fluorescence, primary screen (AID 1126).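 Note: printed compound slides probed with Chrdl2 protein at 4 µg/mL for 1 h at 4 C; score merges 667 nm emission intensity with signal to noise over three replicate slides.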 The following applies: fluorescence 635 nm, higher = more signal.
In test [20] the target is Concanavalin-A (Canavalia ensiformis) (UniProt P02866). The test is described as follows: compounds binding concanavalin A lectin – biochemical, small-molecule microarray, Alexa647 label, 635 nm, artefact control for SMM control protein annotation, primary screen (AID 1127).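 Note: z combines 667 nm emission intensity with signal-to-noise across three replicate slides.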 The note with it: ConA-A647 binding fluorescence, higher = more signal.
Sequence of Concanavalin-A (Canavalia ensiformis) (P02866 whole entry, looked up): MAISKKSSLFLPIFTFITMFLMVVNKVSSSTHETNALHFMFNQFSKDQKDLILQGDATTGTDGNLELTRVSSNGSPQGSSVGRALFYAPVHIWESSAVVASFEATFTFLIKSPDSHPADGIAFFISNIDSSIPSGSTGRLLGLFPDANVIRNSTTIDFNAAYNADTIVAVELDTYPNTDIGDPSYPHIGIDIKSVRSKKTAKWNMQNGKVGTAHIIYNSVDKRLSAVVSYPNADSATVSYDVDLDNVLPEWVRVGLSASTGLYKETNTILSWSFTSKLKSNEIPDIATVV

Sequence of Albumin (Bos taurus) (P02769 whole entry, looked up): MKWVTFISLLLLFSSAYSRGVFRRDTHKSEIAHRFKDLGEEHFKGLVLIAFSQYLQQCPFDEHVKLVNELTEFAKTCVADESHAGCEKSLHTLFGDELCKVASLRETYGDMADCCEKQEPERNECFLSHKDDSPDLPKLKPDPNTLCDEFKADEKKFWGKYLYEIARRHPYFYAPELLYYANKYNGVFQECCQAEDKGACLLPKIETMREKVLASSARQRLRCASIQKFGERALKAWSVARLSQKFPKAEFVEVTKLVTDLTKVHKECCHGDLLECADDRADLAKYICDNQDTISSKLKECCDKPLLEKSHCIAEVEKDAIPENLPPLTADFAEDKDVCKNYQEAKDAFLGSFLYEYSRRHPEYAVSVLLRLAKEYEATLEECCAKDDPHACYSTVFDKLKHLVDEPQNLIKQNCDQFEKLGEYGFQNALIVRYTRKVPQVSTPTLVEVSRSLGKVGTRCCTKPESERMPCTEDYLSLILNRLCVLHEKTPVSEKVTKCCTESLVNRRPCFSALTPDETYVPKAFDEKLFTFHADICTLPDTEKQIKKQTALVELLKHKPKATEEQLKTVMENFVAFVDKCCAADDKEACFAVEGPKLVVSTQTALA
Sequence of Alpha-bungarotoxin (Bungarus multicinctus) (P60615 whole entry, looked up): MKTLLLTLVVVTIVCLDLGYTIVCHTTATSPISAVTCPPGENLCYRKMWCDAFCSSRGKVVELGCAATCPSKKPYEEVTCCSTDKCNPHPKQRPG
Sequence of Torsin-1A-interacting protein 1 (Homo sapiens) (Q5JTV8 whole entry, looked up): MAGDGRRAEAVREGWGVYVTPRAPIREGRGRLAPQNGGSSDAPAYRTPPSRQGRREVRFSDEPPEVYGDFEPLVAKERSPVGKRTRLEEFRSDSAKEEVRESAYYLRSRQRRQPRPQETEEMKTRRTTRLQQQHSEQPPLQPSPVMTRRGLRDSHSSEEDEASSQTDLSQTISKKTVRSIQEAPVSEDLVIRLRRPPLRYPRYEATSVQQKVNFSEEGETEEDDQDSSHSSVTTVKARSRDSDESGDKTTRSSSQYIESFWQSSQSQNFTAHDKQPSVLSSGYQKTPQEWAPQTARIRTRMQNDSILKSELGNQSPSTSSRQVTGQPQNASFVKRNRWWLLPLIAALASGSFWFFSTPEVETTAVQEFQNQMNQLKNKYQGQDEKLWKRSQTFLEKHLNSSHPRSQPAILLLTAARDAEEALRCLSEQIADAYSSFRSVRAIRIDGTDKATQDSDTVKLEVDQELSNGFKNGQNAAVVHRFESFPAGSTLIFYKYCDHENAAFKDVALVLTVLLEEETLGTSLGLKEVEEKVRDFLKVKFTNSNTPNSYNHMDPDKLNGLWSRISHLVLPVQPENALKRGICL
Sequence of Left-right determination factor 2 (Homo sapiens) (O00292 whole entry, looked up): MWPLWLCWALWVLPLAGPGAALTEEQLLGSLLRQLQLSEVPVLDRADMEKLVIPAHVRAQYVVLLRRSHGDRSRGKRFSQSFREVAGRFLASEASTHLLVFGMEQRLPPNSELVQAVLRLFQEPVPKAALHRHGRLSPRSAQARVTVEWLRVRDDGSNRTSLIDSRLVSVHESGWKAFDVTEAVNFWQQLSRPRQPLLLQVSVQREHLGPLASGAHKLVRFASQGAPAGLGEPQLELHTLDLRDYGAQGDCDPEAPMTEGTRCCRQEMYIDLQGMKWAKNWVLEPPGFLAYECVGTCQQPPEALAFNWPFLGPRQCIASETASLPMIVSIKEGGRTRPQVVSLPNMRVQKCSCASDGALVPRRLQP

As for `O=C1O[C@H](c2ccccc2)[C@H](c2ccccc2)N2[C@H]1[C@@H](C(=O)O)[C@]1(C(=O)Nc3ccc(C#CC4(O)CCCCCC4)cc31)[C@H]2c1ccc(OCCO)cc1`, the composite z-score in [1] is 1.5; in test [3] it was -0.418; in [4], 1.89; in test [5] it was 0.475; in [6], 0.0692; in [7] it was 0.0048. The composite z-score in test [8] was 0.0028; in test [9], 0.535; in test [10], 2.21; in test [11], 0.906; in [13] it was 0.0876; in test [14], -0.0727. Also, the composite z-score in test [15] was 0.672; in [16], 2.58; in [17] it was 0.78; in test [18], 1.29; in test [19], -0.862; in test [20], 1.06. This compound yielded a z-score in test [2] of -1.77. Moreover, the composite Z-score in test [12] is -0.0503 (inactive).
On to `Cc1cc(C)c(C(O)C2C=CC3C(=O)N(c4ccccc4)C(=O)C3N2Nc2ccc(C#N)cc2)c(C)c1` (stereo not given), for which the composite z-score was 0.486 in test [1]; 0.219 in [3]; 2.56 in test [4]; 1.17 in test [5]; 0.0894 in test [6]; -0.0793 in test [7]. The composite z-score in test [8] was determined as 1.97; in test [9], 0.922; in [10], 1.79; in [11] it was 1.07; in test [13], 0.0649; in [14], 0.115. Further, the composite z-score in test [15] was 0.743; in test [16], 3.02; in [17], 0.629; in [18], 1.35; in test [19] it was -0.183; in [20], 1.19. In addition, the z-score in [2] was -0.111. Also, in test [12], the composite Z-score is 0.902 (inactive).
Regarding `O=C1OCC=C[C@H]2OC34C=CCN(c5ccc(Cl)cc5)C(=O)[C@H]3N(CCCCCCO)C(=O)[C@@H]4[C@@H]12` (stereo not given in full), the composite z-score is -0.851 in test [1]; -1.21 in test [3]; -0.123 in test [4]; 0.174 in test [5]; -0.128 in test [6]; 0.0062 in [7]. The composite z-score in [8] was 0.46; in test [9], -0.143; in test [10], -1.34; in test [11] it was -0.95; in test [13], -0.226; in test [14] it was -0.148. In addition, the composite z-score in test [15] was 0.978; in [16], 0.568; in [17], 0.688; in test [18] it was -1.02; in test [19], -1.03; in test [20], -1.59. Also, the z-score in test [2] is -0.493. Besides, the composite Z-score in [12] is 0.276 (inactive).
On to `COc1ccc([Si](C)(C)[C@@H]2[C@@H](CC(=O)N3CCC[C@H]3CO)O[C@]3(C(=O)N(C)c4c(Br)cc(C)cc43)[C@H]2C)cc1`, for which the composite z-score is 1.28 in [1]; 0.396 in test [3]; 0.207 in [4]; 0.0431 in test [5]; 0.0219 in test [6]; -0.0035 in test [7]. Moreover, the composite z-score in [8] was -0.229; in test [9], 0.948; in test [10] it was 0.338; in test [11], 0.588; in test [13], 0.0674; in test [14] it was -0.175. The composite z-score in [15] was determined as 0.292; in test [16] it was 1.15; in [17] it was 0.461; in test [18], 1.3; in [19], 0.872; in test [20], 1.07. This compound also yielded a z-score in test [2] of -2.05. Further, in test [12], the composite Z-score is 0.306 (inactive).
Regarding `CN1C(=O)C2C(C1=O)C1C=C(CCCO)C2C(c2cccs2)N1C` (stereo not given), the composite z-score was 0.0537 in [1]; -0.676 in test [3]; 0.203 in [4]; 0.451 in test [5]; -0.0462 in test [6]; 0.469 in [7]. The composite z-score in test [8] is -0.395; in [9], -0.646; in test [10], -0.513; in test [11], 0.565; in test [13] it was -0.154; in [14], -0.231. The composite z-score was 0.779 in test [15]; 0.138 in test [16]; 1.62 in test [17]; -0.27 in test [18]; -0.0999 in test [19]; -0.774 in test [20]. The compound also returned a z-score in test [2] of -0.999. Further, the composite Z-score in test [12] is 0.654 (inactive).
Turning to `COCCOC(=O)N1C(=O)[C@@]2(c3cc(C#CCC(C(=O)OC)C(=O)OC)ccc31)[C@H](C(=O)N1CCN(c3ncccn3)CC1)[C@H]1C(=O)O[C@H](c3ccccc3)[C@H](c3ccccc3)N1[C@@H]2c1ccc(OCCO)cc1`, the composite z-score is 1.34 in test [1]; 0.521 in [3]; 0.505 in test [4]; -0.127 in test [5]; -0.0778 in test [6]; -0.2 in test [7]. The composite z-score is -0.213 in [8]; 0.383 in [9]; 0.536 in test [10]; 0.727 in [11]; 0.0097 in test [13]; -0.14 in test [14]. Also, the composite z-score in test [15] is 0.323; in test [16], 1.35; in test [17], 0.522; in [18], 1.3; in test [19] it was 0.17; in [20], 1.09. Also, the z-score in test [2] is -0.974. The composite Z-score in test [12] was 1.44 (inactive).

The record behind these values is PubChem BioAssay.
